PubChem BioAssay (NCATS)
Records with an inconclusive call do not appear. Activity calls are given as the source filed them. Unless noted, the call rests on the fitted dose curve; in most records, active means well fitted curve in the direction sought with a large enough effect; inconclusive means small, poorly fitted or top-dose-only effect, or another doubt; inactive means no such curve, though single readings can be large; an effect the other way counts as inactive or inconclusive.

Legend:
[1] = Cell Viability - LYMP2-025 (AID 976);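 further: series mostly up to about 92 µM; plate controls were DMSO only for no effect and tetraoctylammonium bromide control for full effect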
Procedure, shortened: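 Luminescent ATP readout after 24 hr treatment of a human lymphoblastoid line (LYMP2-025, 2500 cells/well, 37 C). Reagent developed 30 min at room temperature; AC50 fitted with the Hill equation.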

[2] = Cell Viability - LYMP2-002 (AID 977);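 further: series mostly up to about 92 µM; compound exposure lasted 24 h at 37 °C; plate controls were DMSO only for no effect and 92 µM tetraoctylammonium bromide for full effect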
Procedure, shortened: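 Human lymphoblastoid cells (2500/well) in complete medium were preincubated 5 hr at 37 C, then exposed to compounds for 24 hr at 37 C. Intracellular ATP was read by CellTiter-Glo luminescence; AC50 came from Hill-equation concentration-response fits.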

[3] = Cell Viability - LYMP2-006 (AID 978); further: series mostly up to about 92 µM; on the % scale 0 is the no-effect control and ±100 the full control effect; nearly all actives have a fitted effect of over 60% in size
Procedure, shortened: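 Cells are seeded at 2500 per well and rested 5 hr at 37 C. Compounds are added across a concentration series for 24 hr at 37 C, after which ATP is quantified by luciferase luminescence.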

[4] = Cell Viability - LYMP2-007 (AID 979);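 further: cells exposed to compound for 24 h before reading; 0% = DMSO only and the negative end = 92 µM tetraoctylammonium bromide; nearly all actives have a fitted effect of over 60% in size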
Procedure, shortened: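 Measured via luciferase-based ATP quantitation: lymphoblastoid cells, 24 hr compound exposure at 37 C, AC50 from Hill fits.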

[5] = Cell Viability - LYMP2-008 (AID 980); further: on the % scale 0 is the no-effect control and ±100 the full control effect; nearly all actives have a fitted effect of over 60% in size
Procedure, shortened: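 Measured: ATP-dependent luminescence, proportional to viable cell number, in human lymphoblastoid cells treated 24 hr with compound in complete culture medium. Values are AC50s from Hill-equation modelling of qHTS titrations.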

[6] = Cell Viability - LYMP2-010 (AID 981); further: on the % scale 0 is the no-effect control and ±100 the full control effect; nearly all actives have a fitted effect of over 55% in size
Procedure, shortened: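 This 24 hr viability screen uses LYMP2-010 lymphoblastoid cells, quantifies ATP via luciferase luminescence, and derives AC50 from Hill fits of qHTS concentration-response data.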

[7] = Cell Viability - LYMP2-012 (AID 982);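 further: cellular ATP by luciferase luminescence where a drop means cytotoxicity; cells exposed to compound for one day before reading; 0% = DMSO only and full loss = 92 µM tetraoctylammonium bromide; nearly all actives have a fitted effect of over 55% in size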
[8] = Cell Viability - LYMP2-014 (AID 983);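 further: series mostly up to about 92 µM; plate controls were DMSO only for no effect and 92 µM tetraoctylammonium bromide for full effect; nearly all actives have a fitted effect of over 50% in size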
Procedure, shortened: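 Quantitative HTS in lymphoblastoid cells: 24 hr compound exposure, then CellTiter-Glo ATP luminescence. Positive control was tetraoctylammonium bromide, 6.4pM to 92 uM.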

[9] = Cell Viability - LYMP2-016 (AID 984); further: on the % scale 0 is the no-effect control and ±100 the full control effect; nearly all actives have a fitted effect of over 55% in size
Procedure, shortened: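 Cells were seeded at 2500 per well and rested 5 hr before a 24 hr compound exposure at 37 C. Viability was then gauged as cellular ATP by luciferase luminescence, with AC50 values fitted to the Hill equation.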

[10] = Cell Viability - LYMP2-018 (AID 985);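 further: plate controls were DMSO only for no effect and tetraoctylammonium bromide at 92 µM for full effect; nearly all actives have a fitted effect of over 50% in size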
Procedure, shortened: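 In this qHTS viability assay, cells are treated for 24 hr and cellular ATP is quantified by luciferase-based luminescence, with tetraoctylammonium bromide as positive control.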

[11] = Cell Viability - LYMP2-020 (AID 986);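 further: series mostly up to about 92 µM; plate controls were DMSO only for no effect and tetraoctylammonium bromide at 92 µM for full effect; nearly all actives have a fitted effect of over 55% in size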
Procedure, shortened: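 Cells at 2500 per well receive a 24 hr compound exposure at 37 C. Viability is measured as ATP-dependent luciferase luminescence, with AC50 modeled from qHTS concentration-response curves.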

[12] = Cell Viability - LYMP2-022 (AID 987)
Procedure, shortened: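 In this qHTS cytotoxicity screen, compound titrations were incubated 24 hr at 37 C with human lymphoblastoid cells in complete medium. Luciferase-based ATP luminescence provided the viability signal.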

[13] = Cell Viability - LYMP2-024 (AID 988);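 further: plate controls were DMSO only for no effect and 92 µM tetraoctylammonium bromide for full effect; nearly all actives have a fitted effect of over 60% in size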
Procedure, shortened: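 Cells at 2500 per well received compound for 24 hr after a 5 hr settling period. Viability was scored by CellTiter-Glo luminescence, with AC50 from Hill fits.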

[14] = Cell Viability - LYMP2-026 (AID 989); further: on the % scale 0 is the no-effect control and ±100 the full control effect; nearly all actives have a fitted effect of over 50% in size
Procedure, shortened: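 Acute toxicity screen in complete culture medium, with 24 hr compound exposure at 37 C. Viability read as cellular ATP via luciferase reaction, with tetraoctylammonium bromide (6.4pM to 92 uM) as positive control.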

[15] = Cell Viability - LYMP1-002 - Assay at 24 hr (AID 993); further: on the % scale 0 is the no-effect control and ±100 the full control effect
Procedure, shortened: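 Viability was judged from intracellular ATP using a luciferase read-out, following a 24-hour compound incubation at 37 C of lymphoblastoid cells seeded at 2500 per well. Concentration-response data were fitted to the Hill equation for AC50.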

[16] = Cell Viability - LYMP1-002 - Assay at 40 hr (AID 994)
Procedure, shortened: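 Concentration-dependent ATP loss after 40 hr treatment at 37 C defined toxicity; AC50 values were obtained by fitting the standard Hill equation.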

[17] = molecular target: Bile acid receptor (Homo sapiens) (UniProt Q96RI1); experiment: qHTS assay for small molecule antagonists of farnesoid X receptor signaling (AID 588526; calls by dose curve; further: on the % scale 0 is the no-effect control and ±100 the full control effect)
Procedure, shortened: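 Beta-lactamase reporter antagonist mode: HEK293T FXR-UAS-bla cells, titrated compound, CDCA stimulation, 16 h 37 C, CCF4 dye 2 h RT. Data normalized to CDCA 50 uM and DMSO; Hill-fit IC50.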

[18] = molecular target: Glucocorticoid receptor (Homo sapiens) (UniProt P04150); experiment: qHTS assay for small molecule agonists of glucocorticoid receptor signaling (AID 588532; active means well fitted curve in the direction sought with a large enough effect in the signal ratio, with a control signal flat; the % refers to the signal ratio;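 further: 100% = dexamethasone at 0.1 µM and 0% = DMSO only wells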); conditions: HeLa MMTV-bla, beta-lactamase ratio, agonist, 18 h; stronger effect = higher value; percent of dexamethasone control, DMSO zero
Procedure, shortened: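 Agonist-mode qHTS: GRE-driven beta-lactamase in HeLa cells exposed 18 h to titrated compounds (up to 92 uM), then CCF4 ratio read after 2 h at RT; Hill-fitted EC50, efficacy relative to 0.1 uM dexamethasone.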

[19] = molecular target: Peroxisome proliferator-activated receptor gamma (Homo sapiens) (UniProt P37231); experiment: qHTS assay for small molecule agonists of peroxisome proliferator-activated receptor gamma signaling (AID 588536; active means well fitted curve in the direction sought with a large enough effect in the signal ratio, with a control signal flat, not every such curve was filed as active; the % refers to the signal ratio;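 further: 0% = DMSO basal wells and 100% = rosiglitazone at 2 µM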)
Procedure, shortened: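 Compound treatment: 16 h, 37 C, HEK293 GeneBLAzer cells. Detection: CCF4, 2 h RT. Values: Hill-fit EC50, efficacy as % of 2 uM rosiglitazone.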

[20] = molecular target: Peroxisome proliferator-activated receptor gamma (Homo sapiens) (UniProt P37231); experiment: qHTS assay for small molecule antagonists of peroxisome proliferator-activated receptor gamma signaling (AID 588537; active means well fitted inhibition curve with a large enough effect in the signal ratio, with a control signal flat, not every such curve was filed as active; the % refers to the signal ratio;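 further: reporter cells co-stimulated with 50 nM rosiglitazone agonist during compound treatment; % of control where 0% means no effect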)
Procedure, shortened: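 Cell-based beta-lactamase assay; GW9662 served as the antagonist control. Stimulation used rosiglitazone, final 50 nM, 16 h, 37 C.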

[21] = molecular target: Vitamin D3 receptor (Homo sapiens) (UniProt P11473); experiment: qHTS assay for small molecule antagonists of vitamin D receptor signaling (AID 588541; calls by dose curve;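 further: receptor activated by calcitriol during compound treatment; series mostly up to about 77 µM; on the % scale 0 is the no-effect control and ±100 the full control effect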)
Procedure, shortened: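 Antagonist-mode beta-lactamase reporter assay: HEK293T VDR-UAS-bla cells were exposed to titrated compound alongside 1-alpha,25-dihydroxyvitamin D3 at 3 nM final for 16 h. Values were normalized to the 50 nM agonist control and DMSO basal, with IC50 and efficacy from Hill equation fits.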

[22] = molecular target: Vitamin D3 receptor (Homo sapiens) (UniProt P11473); experiment: qHTS assay for small molecule agonists of vitamin D receptor signaling (AID 588543; calls by dose curve;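 further: 0% = DMSO basal and 100% = reference agonist control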)
Procedure, shortened: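 Reporter cells (HEK293T, VDR-UAS-bla) were seeded in medium with 2% charcoal-stripped serum and incubated 5 h, then compounds in concentration series were added for 16 h at 37 °C. Stimulation was scaled between DMSO basal and 50 nM 1α,25-dihydroxyvitamin D3.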

[23] = qHTS assay for small molecule agonists of retinoid X receptor alpha signaling (AID 588544; calls by dose curve;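 on activation: 0% = DMSO basal wells and 100% = reference agonist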); conditions: HEK293T RXRa-UAS-bla, beta-lactamase reporter, 18 h; 530 nm emission
[24] = molecular target: Retinoic acid receptor RXR-alpha (Homo sapiens) (UniProt P19793); experiment: as above
[25] = molecular target: Thyroid hormone receptor beta (Homo sapiens) (UniProt P10828); experiment: qHTS assay for small molecule agonists of thyroid hormone receptor beta signaling (AID 588545; calls by dose curve)
Procedure, shortened: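 Agonist activity was read as beta-lactamase CCF4 fluorescence (405 ex, 460/530 em), scaled between DMSO (0%) and 10 nM T3 (100%), then Hill-fitted for EC50 and efficacy. HEK 293 TR-UAS-bla cells in 2% charcoal/dextran FBS medium were exposed 18 h at 37 C.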

[26] = qHTS assay for small molecule antagonists of retinoid X receptor alpha signaling (AID 588546; active means well fitted inhibition curve with a large enough effect in the signal ratio, with a control signal flat, not every such curve was filed as active; the % refers to the signal ratio;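 further: cells stimulated with 9-cis-retinoic acid as agonist; on the % scale 0 is the no-effect control and ±100 the full control effect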); conditions: HEK293T RXRa-UAS-bla, beta-lactamase ratio, antagonist mode; measured here: W530 green channel, cytotoxicity proxy
Procedure, shortened: (§1)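 Beta-lactamase reporter inhibition, read as CCF4 fluorescence ratio (ex 405, em 460/530 nm) after 2 h at RT. HEK293T UAS-bla cells, 2500/well, were stimulated with 9-cis-RA at 500 or 100 nM final alongside test compound for 18 h at 37 C.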

[27] = molecular target: Retinoic acid receptor RXR-alpha (Homo sapiens) (UniProt P19793); experiment: as above; conditions: HEK293T RXRa-UAS-bla, beta-lactamase ratio, antagonist mode
Procedure, shortened: as §1

[28] = molecular target: Thyroid hormone receptor beta (Homo sapiens) (UniProt P10828); experiment: qHTS assay for small molecule antagonists of thyroid hormone receptor beta signaling (AID 588547; active means well fitted inhibition curve with a large enough effect in the signal ratio, with a control signal flat, not every such curve was filed as active; the % refers to the signal ratio); conditions: TR-UAS-bla HEK293, beta-lactamase ratio, antagonist mode, 18 h
Procedure, shortened: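 Inhibition of T3-driven (0.4nM final) beta-lactamase reporter activity was measured over 0.59 nM to 92 uM compound after 18 h at 37 C. The cells were GripTite HEK293 TR-UAS-bla in charcoal/dextran-stripped serum, with CCF4 ratio read-out and IC50 from Hill fits.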

[29] = molecular target: Voltage-gated inwardly rectifying potassium channel KCNH2 (Homo sapiens) (UniProt Q12809); experiment: qHTS Assay for Small Molecule Inhibitors of the Human hERG Channel Activity (AID 588834);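 further: top concentration of the series differs between compounds; on the % scale 0 is the no-effect control and ±100 the full control effect; lower thallium flux fluorescence means stronger hERG block; nearly all actives have a fitted effect of over 50% in size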
Procedure, shortened: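 Step 1: BacMam hERG transduction of U2OS, 4 hrs RT. Step 2: overnight 37 °C, plate 2000 cells/well, 4 hr. Step 3: FluxOR load, compound 10 min, stimulate, read fluorescence.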

[30] = qHTS assay for small molecule activators of the p53 signaling pathway (AID 651743; active means well fitted activation curve with a large enough effect in the signal ratio, not every such curve was filed as active; the % refers to the signal ratio; further: series mostly up to about 92 µM; % of control where 0% means no effect); conditions: HCT-116 p53RE-bla, beta-lactamase FRET ratio, 16 h; activation: stronger effect = higher value
Procedure, shortened: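 A beta-lactamase reporter under p53 response element control, stably carried by HCT-116 cells, reported pathway activation. Test compounds were applied for 16 hours at 37 C, and fluorescence was measured 2 hours after adding the B/G FRET substrate.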

[31] = qHTS assay for small molecule activators of the nuclear factor-kappa B (NF-kB) signaling pathway (AID 651749; active means well fitted activation curve with a large enough effect in the signal ratio; the % refers to the signal ratio; further: series mostly up to about 77 µM; % of control where 0% means no effect); conditions: NF-kB-bla ME-180 cells, beta-lactamase FRET ratio, 16 h; stronger effect = higher value
Procedure, shortened: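 FRET-based beta-lactamase detection in ME-180 cells reports NF-kB response-element-driven transcription following overnight (16 hr) compound treatment.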

[32] = qHTS assay for small molecule disruptors of the mitochondrial membrane potential - 1 hr assay (AID 651754; calls by dose curve; further: on the % scale 0 is the no-effect control and ±100 the full control effect; nearly all actives have a fitted effect of over 35% in size)
Procedure, shortened: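 In this qHTS format, a 1 hr compound treatment of HepG2 cells precedes Mito-MPS staining, and membrane potential is judged from aggregate (red) against monomer (green) fluorescence intensity.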

[33] = qHTS assay for small molecule disruptors of the mitochondrial membrane potential - 5 hr assay (AID 651755; calls by dose curve; further: on the % scale 0 is the no-effect control and ±100 the full control effect; nearly all actives have a fitted effect of over 40% in size)
Procedure, shortened: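 Membrane-potential dye readout: red aggregate (540 ex/590 em) versus green monomer (490 ex/535 em) fluorescence after 30 min dye loading, following 5 hr compound exposure at 37C of overnight-plated HepG2 cells.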

[34] = molecular target: Tumor necrosis factor (Homo sapiens) (UniProt P01375); experiment: qHTS assay to identify small molecules that stimulate Tumor Necrosis Factor-alpha (TNF-alpha) secretion (AID 651757; active means well fitted curve in the direction sought with a large enough effect in the signal ratio; the % refers to the signal ratio; further: 0% is about no effect)
Procedure, shortened: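 Using 3000 THP-1 cells per well, compounds and controls were applied for 17 hrs at 37 C. Detection followed with two labeled anti-TNF-alpha antibodies (cryptate donor, XL665 acceptor) for 3 hr at room temperature, measured by TR-FRET.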

[35] = molecular target: Peroxisome proliferator-activated receptor alpha (Homo sapiens) (UniProt Q07869); experiment: qHTS assay for small molecule agonists of the peroxisome proliferator-activated receptor alpha (PPARalpha) signaling pathway (AID 651778); conditions: PathHunter PPARalpha complementation, chemiluminescence, 6 h; max response: stronger effect = higher value; further: % of control where 0% means no effect
Procedure, shortened: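 Chemiluminescence from complemented enzyme reported PPARalpha activation in cells after 6 hr of compound treatment at 37 C. The detection reagent was incubated for 60 min at room temperature, and compounds were scored as agonists.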

[36] = molecular target: Nuclear receptor ROR-gamma (Homo sapiens) (UniProt P51449); experiment: qHTS assay for small molecule antagonists of the retinoid-related orphan receptor gamma (ROR-gamma) signaling pathway (AID 651802)
Procedure, shortened: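 Doxycycline-induced reporter activity in engineered CHO cells (TET-inducible ROR, RORE-LUC) was measured by luminescence after 16hr compound exposure at 37C.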

[37] = qHTS assay for small molecule antagonists of the retinoid-related orphan receptor gamma (ROR-gamma) signaling pathway - cell viability counter screen (AID 720652; active means well fitted curve in the direction sought with a large enough effect in the repeat runs; an effect the other way counts as inactive or inconclusive)
Procedure, shortened: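 ATP-based viability readout in the ROR-gamma reporter CHO cells after 16 hr compound exposure under doxycycline induction.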

[38] = qHTS assay for small molecule agonists of the antioxidant response element (ARE) signaling pathway measured by Nrf2-dependant transcriptional activity - cell viability counter screen (AID 720653; active means well fitted curve in the direction sought with a large enough effect in the repeat runs; an effect the other way counts as inactive or inconclusive; further: on the % scale 0 is the no-effect control and ±100 the full control effect); conditions: ARE-bla HepG2 viability, CellTiter-Glo ATP luminescence, 16 h; max response: stronger effect = lower value
Procedure, shortened: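 Cytotoxicity counter screen: intracellular ATP quantified by CellTiter-Glo luminescence in the same ARE-bla HepG2 plates, after 16 h compound exposure and a 2 h beta-lactamase substrate step.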

[39] = qHTS assay for cell viability of HEK293 cells (AID 743288); conditions: ATP luminescence (CellTiter-Glo), 18 h; max response: stronger effect = lower value
Procedure, shortened: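 Viable-cell counts were inferred from luciferase-based ATP content in HEK293 cells seeded at 2,000/well, pre-incubated ≥5 h, then dosed with DMSO-solubilised compounds for 18 h at 37 C.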

Chain of Retinoic acid receptor RXR-alpha (Homo sapiens) (P19793 whole entry, looked up): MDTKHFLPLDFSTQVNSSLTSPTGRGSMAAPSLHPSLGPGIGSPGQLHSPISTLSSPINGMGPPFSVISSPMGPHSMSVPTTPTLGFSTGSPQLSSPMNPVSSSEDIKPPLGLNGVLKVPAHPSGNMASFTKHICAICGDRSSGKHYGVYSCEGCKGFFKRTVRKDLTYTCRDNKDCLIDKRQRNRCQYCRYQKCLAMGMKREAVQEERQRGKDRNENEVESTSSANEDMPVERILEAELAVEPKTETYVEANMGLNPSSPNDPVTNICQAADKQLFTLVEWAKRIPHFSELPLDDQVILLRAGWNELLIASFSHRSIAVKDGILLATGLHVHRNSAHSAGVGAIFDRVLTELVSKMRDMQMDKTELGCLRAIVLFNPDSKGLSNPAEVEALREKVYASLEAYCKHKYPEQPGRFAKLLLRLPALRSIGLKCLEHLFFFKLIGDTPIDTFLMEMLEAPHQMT
Chain of Thyroid hormone receptor beta (Homo sapiens) (P10828 whole entry, looked up): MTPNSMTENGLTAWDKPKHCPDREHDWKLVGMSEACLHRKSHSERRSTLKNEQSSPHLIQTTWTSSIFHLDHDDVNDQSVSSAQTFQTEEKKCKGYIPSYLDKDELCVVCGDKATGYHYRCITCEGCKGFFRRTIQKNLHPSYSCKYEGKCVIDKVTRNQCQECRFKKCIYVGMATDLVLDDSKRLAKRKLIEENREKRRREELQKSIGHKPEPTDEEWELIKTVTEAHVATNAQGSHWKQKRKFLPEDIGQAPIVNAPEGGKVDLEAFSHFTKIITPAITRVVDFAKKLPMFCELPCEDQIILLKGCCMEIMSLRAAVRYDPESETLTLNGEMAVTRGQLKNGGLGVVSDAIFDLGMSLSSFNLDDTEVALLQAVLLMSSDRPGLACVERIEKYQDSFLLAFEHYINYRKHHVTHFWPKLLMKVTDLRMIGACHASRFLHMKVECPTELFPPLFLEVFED
Chain of Peroxisome proliferator-activated receptor gamma (Homo sapiens) (P37231 whole entry, looked up): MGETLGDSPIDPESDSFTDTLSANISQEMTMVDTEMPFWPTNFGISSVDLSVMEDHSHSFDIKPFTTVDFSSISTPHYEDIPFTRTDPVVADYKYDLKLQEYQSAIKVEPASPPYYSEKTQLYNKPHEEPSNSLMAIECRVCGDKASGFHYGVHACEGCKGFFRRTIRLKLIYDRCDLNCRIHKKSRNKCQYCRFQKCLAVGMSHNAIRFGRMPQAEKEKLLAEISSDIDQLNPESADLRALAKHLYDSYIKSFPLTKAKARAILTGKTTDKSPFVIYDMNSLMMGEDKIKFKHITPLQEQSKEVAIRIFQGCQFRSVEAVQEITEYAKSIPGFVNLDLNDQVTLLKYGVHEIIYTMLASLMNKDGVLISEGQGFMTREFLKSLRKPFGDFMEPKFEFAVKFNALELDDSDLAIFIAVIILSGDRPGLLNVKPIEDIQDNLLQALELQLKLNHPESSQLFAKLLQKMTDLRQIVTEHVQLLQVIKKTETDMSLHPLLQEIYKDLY
Chain of Vitamin D3 receptor (Homo sapiens) (P11473 whole entry, looked up): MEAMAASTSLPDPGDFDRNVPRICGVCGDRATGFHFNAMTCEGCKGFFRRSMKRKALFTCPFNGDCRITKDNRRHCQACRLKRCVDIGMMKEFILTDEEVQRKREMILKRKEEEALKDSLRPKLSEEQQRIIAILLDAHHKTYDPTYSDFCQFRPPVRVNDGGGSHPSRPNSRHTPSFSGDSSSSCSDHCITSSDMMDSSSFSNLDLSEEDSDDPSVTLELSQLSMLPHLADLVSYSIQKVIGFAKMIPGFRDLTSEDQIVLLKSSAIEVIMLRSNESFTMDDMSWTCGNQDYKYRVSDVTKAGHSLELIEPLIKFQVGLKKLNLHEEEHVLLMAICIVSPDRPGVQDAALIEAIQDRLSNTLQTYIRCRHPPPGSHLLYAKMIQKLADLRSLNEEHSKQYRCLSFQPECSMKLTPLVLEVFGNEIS
Chain of Tumor necrosis factor (Homo sapiens) (P01375 whole entry, looked up): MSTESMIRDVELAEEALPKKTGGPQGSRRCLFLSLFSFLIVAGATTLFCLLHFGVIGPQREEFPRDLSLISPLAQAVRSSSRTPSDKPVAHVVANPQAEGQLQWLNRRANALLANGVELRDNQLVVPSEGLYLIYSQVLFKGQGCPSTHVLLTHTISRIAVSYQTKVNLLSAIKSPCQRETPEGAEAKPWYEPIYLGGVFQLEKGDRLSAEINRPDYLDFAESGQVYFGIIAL
Chain of Peroxisome proliferator-activated receptor alpha (Homo sapiens) (Q07869 whole entry, looked up): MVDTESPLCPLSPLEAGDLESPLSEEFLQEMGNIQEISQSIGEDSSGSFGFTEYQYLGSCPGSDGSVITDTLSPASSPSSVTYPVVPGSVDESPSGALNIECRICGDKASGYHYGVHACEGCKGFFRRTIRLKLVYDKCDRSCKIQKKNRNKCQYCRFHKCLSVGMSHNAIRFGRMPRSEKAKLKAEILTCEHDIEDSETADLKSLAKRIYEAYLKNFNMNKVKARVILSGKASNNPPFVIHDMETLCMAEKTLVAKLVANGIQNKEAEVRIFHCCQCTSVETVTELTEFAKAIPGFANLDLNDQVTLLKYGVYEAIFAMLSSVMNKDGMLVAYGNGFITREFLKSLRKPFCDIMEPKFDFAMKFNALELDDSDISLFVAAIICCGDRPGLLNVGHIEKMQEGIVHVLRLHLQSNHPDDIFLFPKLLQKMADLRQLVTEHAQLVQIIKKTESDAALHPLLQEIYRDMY
Chain of Bile acid receptor (Homo sapiens) (Q96RI1 whole entry, looked up): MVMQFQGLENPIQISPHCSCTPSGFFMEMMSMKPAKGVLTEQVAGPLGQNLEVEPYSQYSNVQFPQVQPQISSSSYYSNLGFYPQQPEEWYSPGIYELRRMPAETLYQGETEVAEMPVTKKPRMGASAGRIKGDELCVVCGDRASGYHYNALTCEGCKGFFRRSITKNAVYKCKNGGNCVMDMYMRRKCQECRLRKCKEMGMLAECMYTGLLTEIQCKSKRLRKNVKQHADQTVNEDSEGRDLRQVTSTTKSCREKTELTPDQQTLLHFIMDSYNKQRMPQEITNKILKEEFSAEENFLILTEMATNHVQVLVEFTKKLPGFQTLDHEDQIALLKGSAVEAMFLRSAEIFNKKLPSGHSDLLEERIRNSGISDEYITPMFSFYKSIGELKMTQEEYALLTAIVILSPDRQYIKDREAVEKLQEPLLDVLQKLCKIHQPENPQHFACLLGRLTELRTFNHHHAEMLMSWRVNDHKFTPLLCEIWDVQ
Chain of Nuclear receptor ROR-gamma (Homo sapiens) (P51449 whole entry, looked up): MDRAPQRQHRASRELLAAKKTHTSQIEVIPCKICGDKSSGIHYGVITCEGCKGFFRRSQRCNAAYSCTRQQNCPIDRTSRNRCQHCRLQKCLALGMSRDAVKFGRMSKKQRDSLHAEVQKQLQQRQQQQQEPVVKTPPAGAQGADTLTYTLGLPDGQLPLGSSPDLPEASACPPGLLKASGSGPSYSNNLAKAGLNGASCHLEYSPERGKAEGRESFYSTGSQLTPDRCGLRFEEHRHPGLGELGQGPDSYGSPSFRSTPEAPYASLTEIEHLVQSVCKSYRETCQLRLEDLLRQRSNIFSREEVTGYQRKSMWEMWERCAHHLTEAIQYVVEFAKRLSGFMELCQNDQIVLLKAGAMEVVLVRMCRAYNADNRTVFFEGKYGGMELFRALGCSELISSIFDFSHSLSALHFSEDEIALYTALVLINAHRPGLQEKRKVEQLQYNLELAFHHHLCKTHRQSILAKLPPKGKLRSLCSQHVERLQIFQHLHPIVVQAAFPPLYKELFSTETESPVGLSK
Chain of Voltage-gated inwardly rectifying potassium channel KCNH2 (Homo sapiens) (Q12809 whole entry, looked up): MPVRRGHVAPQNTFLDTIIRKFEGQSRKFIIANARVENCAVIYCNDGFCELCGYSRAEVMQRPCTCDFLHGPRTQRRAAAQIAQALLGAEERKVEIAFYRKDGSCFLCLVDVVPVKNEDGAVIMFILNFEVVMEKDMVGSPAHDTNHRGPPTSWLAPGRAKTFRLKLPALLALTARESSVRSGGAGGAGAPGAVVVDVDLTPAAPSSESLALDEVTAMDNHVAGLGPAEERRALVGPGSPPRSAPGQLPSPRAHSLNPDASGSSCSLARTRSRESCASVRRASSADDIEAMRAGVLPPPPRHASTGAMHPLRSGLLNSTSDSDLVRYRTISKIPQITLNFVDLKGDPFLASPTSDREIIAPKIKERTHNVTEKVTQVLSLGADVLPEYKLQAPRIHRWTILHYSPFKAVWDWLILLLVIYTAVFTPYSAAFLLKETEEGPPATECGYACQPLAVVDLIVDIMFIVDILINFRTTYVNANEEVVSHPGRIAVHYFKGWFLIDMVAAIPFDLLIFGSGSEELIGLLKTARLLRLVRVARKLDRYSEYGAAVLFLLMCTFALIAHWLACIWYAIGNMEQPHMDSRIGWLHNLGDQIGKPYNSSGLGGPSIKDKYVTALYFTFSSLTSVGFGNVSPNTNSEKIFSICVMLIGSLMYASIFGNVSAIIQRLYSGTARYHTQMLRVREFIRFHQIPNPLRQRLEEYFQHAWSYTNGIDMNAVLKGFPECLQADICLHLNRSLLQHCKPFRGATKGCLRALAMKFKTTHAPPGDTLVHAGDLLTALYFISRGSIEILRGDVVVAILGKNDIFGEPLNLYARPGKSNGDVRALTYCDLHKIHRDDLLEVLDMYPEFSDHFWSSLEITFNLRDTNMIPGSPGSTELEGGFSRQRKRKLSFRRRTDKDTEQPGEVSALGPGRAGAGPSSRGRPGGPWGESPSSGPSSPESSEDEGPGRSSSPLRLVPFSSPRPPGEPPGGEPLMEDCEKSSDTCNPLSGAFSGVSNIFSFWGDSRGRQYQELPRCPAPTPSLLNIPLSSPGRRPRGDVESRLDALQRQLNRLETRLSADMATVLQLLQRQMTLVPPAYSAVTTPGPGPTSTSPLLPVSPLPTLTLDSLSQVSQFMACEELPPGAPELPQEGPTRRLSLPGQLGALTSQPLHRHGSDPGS

Cc1cc2nc(N)sc2cc1C
inactive: Potency [1] | Potency [2] | Potency [3] | Potency [4] | Potency [5] | Potency [6] | Potency [7] | Potency [8] | Potency [9] | Potency [10] | Potency [11] | Potency [12] | Potency [13] | Potency [14] | Potency [15] | Potency [16] | Potency [17] | activation [18] -1.47% | outcome [19] | Potency [20] | Potency [21] | Potency [22] | Potency [24] | Potency [25] | max response [27] 9.41% | activity change % (negative = inhibition) [28] -0.19% | Potency [29] | activation [30] -2.08% | activation [31] -0.263% | Potency [32] | Potency [33] | Potency [34] | max response [35] -4.39% | Potency [36] | Potency [37] | max response [38] -19.7% | max response [39] -12.3%
0.388%: max response [26]
-11.8%: max response [23]
